The nature of test [1]: HepG2 liver cancer cell viability effects, profiling panel, resazurin fluorescence, 24 h, PK04 Diversity Set (AID 1172). Particulars: higher = more signal. (Alamar Blue is a resazurin reagent that responds to reducing activity.)
A short description of test [2]: basal S. cerevisiae growth modulation, no modifier, primary screen, OD600, strain BY4716, 24 h, basal condition (AID 1173). Conditions: OD600, 24 h, higher = more signal, called active from +8 up or from −8 down.
Test [3] in a line: MM1S myeloma cell viability, profiling panel, resazurin fluorescence, basal, 24 h, PK04 Diversity Set (AID 1174). Particulars: higher = more signal, called active from +8 up or from −8 down.
In test [4] the target is Dihydroorotate dehydrogenase (quinone), mitochondrial (Plasmodium falciparum (isolate 3D7)) (UniProt Q08210). The experiment in a line: PfDHODH enzyme inhibitors, primary screen, biochemical, C-terminal His tag, absorbance 600 nm (AID 1175).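 Also: recombinant parasite enzyme with a five histidine tag at its C terminus.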 Conditions: DCIP absorbance 600 nm, higher = more signal, called active from +8 up or from −8 down.
Dihydroorotate dehydrogenase (quinone), mitochondrial (Plasmodium falciparum (isolate 3D7)), sequence (Q08210 whole entry, looked up): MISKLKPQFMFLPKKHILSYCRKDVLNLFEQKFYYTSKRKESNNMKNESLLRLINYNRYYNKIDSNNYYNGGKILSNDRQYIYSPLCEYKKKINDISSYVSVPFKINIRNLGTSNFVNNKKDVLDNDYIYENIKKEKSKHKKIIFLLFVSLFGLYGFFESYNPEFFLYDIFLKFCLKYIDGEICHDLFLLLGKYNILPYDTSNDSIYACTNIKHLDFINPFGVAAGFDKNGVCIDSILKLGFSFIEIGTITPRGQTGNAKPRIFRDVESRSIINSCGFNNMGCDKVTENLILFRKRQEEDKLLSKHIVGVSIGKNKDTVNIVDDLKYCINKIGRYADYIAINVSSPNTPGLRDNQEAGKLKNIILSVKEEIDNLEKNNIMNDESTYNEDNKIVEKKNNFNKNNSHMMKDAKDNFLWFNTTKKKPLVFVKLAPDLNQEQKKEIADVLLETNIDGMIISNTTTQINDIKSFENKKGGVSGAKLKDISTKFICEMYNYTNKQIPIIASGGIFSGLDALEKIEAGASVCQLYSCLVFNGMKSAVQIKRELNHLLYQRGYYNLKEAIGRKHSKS
A short description of test [5]: P. aeruginosa biofilm formation inhibitors, primary screen, strain PAO1, LB-PBS medium, absorbance 600 nm (AID 1176). Particulars: P. aeruginosa PAO1 growth/biofilm, A600, 12 h; higher = more signal.
A short description of test [6]: S. cerevisiae RM11-1a growth modifiers, primary screen, strain RM11-1a, OD600, basal, 24 h (AID 1177).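 Also: cultures grown under basal conditions with no added stressor.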 Conditions: OD600, 24 h, higher = more signal, called active from +8 up or from −8 down.
Test [7] can be described thus: E. coli acrAB mutant growth effects, primary screen, E. coli filamentation inducers, strain DRC39, OD650, 24 h (AID 1178).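 Also: growth measured as culture turbidity by optical density at 650 nm.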 Particulars: higher = more signal, called active from +8 up or from −8 down.
Test [8] in a line: E. coli acrAB mutant growth effects, primary screen, E. coli filamentation inducers, strain DRC39, OD650, 48 h (AID 1179).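 Also: screen aims at cell division blockers that make cells filament.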 Conditions: E. coli DRC39 delta-acrAB growth, higher = more signal, called active from +8 up or from −8 down.
Test [9] is described as follows: RPMI8226 myeloma cell viability, profiling panel, resazurin fluorescence, basal, 24 h, PK04 Diversity Set (AID 1180).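 Also: RPMI8826 multiple myeloma cell line at 5000 cells per well.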 Conditions: higher = more signal.
In test [10] the target is E3 ubiquitin-protein ligase XIAP (Homo sapiens) (UniProt P98170). The experiment in a line: XIAP binders, primary screen, biophysical, small-molecule microarray, fluorescence 635 nm (AID 1181).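 Also: score merges 667 nm emission and signal to noise over triplicate slides.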 Particulars: small-molecule microarray binding, higher = more signal.
E3 ubiquitin-protein ligase XIAP (Homo sapiens), sequence (P98170 whole entry, looked up): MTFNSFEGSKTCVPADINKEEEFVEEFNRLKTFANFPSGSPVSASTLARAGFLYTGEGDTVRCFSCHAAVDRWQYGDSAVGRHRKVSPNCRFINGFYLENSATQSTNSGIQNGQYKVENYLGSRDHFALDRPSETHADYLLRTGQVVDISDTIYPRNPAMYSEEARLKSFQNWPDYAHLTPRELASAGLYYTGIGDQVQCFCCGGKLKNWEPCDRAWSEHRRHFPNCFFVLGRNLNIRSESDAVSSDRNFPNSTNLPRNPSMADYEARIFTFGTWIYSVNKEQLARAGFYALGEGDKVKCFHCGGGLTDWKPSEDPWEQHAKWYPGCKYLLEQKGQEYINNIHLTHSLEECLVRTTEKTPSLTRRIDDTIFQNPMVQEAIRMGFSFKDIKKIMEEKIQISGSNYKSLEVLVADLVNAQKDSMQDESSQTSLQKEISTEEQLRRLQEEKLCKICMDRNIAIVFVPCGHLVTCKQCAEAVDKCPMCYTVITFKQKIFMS
The test system of test [11] is XIP peptide (Xip251-270) binding. The experiment in a line: small-molecule binders of XIP peptide, primary screen, biochemical, small-molecule microarray, fluorescence 635/667 nm, 0.1 µg/mL protein (AID 1182). Particulars: fluorescent protein binding, 635 nm, higher = more signal, called active from +8 up or from −8 down.
In a further test the test system is XIP peptide (Xip251-270). Briefly: small-molecule binders of XIP peptide, primary screen, biochemical, small-molecule microarray, fluorescence 635/667 nm, 0.5 µg/mL protein (AID 1183). Particulars: small-molecule microarray binding, fluorescence 635 nm; higher = more signal.
Test [12] can be described thus: Plasmodium falciparum growth inhibition, primary screen, strain 3D7, DAPI fluorescence, 100 nL (AID 1184).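 Also: parasites grown inside human red blood cells in medium with human serum.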 Particulars: P. falciparum 3D7 growth, 3 d, higher = more signal.
Test [13] addresses Homeobox protein Hox-A13 (Mus musculus) (UniProt Q62424). The experiment in a line: inhibitors of HoxA13-DNA binding, primary screen, biochemical, fluorescence polarization, labeled oligonucleotide (AID 1185). Conditions: 15 min, higher = more signal, called active from +8 up or from −8 down. Background: Fluorescence polarisation rises when a labelled molecule tumbles more slowly, as on binding a larger partner.

Test [14] in a line: inhibitors of hydroxyurea-induced Chk1 phosphorylation, primary screen, imaging, HeLa, phospho-Chk1 antibody, percent positive cells (AID 1186). Conditions: hydroxyurea-induced phospho-Chk1 immunofluorescence imaging, higher = more signal.
Test [15] can be described thus: inhibitors of hydroxyurea-induced Chk1 phosphorylation, primary screen, imaging, HeLa, phospho-Chk1 nuclear intensity (AID 1187). Particulars: hydroxyurea-induced phospho-Chk1 immunofluorescence imaging, higher = more signal.

The structures appear in SMILES notation. The source made the active and inactive calls. Unless noted, no rule for the calls is given here.

Homeobox protein Hox-A13 (Mus musculus), sequence (Q62424 whole entry, looked up): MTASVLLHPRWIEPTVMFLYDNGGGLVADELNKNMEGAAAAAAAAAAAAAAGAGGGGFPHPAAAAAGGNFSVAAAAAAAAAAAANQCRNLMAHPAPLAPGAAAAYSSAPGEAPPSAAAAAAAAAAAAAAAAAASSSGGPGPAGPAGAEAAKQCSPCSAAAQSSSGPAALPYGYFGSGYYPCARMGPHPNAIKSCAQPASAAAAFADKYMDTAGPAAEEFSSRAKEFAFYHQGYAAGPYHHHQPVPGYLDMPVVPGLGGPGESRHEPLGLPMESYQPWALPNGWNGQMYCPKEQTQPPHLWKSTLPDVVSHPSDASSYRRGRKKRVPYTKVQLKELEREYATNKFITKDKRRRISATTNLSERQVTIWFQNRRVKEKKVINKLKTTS

As for `COc1ccc([Si](C)(C)[C@H]2[C@H](CC(=O)N3CCC[C@H]3CO)O[C@@]3(C(=O)N(Cc4ccc(N5CCCCC5=O)cc4)c4ccccc43)[C@@H]2C)cc1`, the z-score is -0.369 in test [1]; -0.0356 (inactive) in test [2]; -0.563 (inactive) in test [3]; -0.012 (inactive) in test [5]; 1.57 (inactive) in test [6]; -0.18 (inactive) in test [7]. Besides, the z-score in test [8] was -0.244 (inactive); in [9] it was -0.171; in [12], -1.64; in test [13], -4.85 (inactive); in test [14], 0.268 (inactive); in [15], 0.241 (inactive). Moreover, the composite z-score in test [4] was -2.66 (inactive); in [10], 0.197; in test [11], 0.214 (inactive); with XIP peptide (Xip251-270), 0.753.
Regarding `COc1ccc([Si](C)(C)[C@@H]2[C@@H](CC(=O)N(CCO)Cc3ccccc3)O[C@]3(C(=O)N(Cc4ccc(N5C(=O)c6cccc7cccc5c67)cc4)c4ccccc43)[C@H]2C)cc1`, the z-score in [1] was -1.17; in [2], 1.21 (inactive); in [3], -1.48 (inactive); in [5], 1.56 (inactive); in test [6], 2.5 (inactive); in test [7] it was 0.302 (inactive). Further, the z-score in test [8] is -0.22 (inactive); in test [9], -1.85; in test [12], -1.17; in test [13], -1.19 (inactive); in test [14] it was 0.398 (inactive); in test [15], -0.601 (inactive). Moreover, the composite z-score in test [4] is -0.992 (inactive); in test [10], 0.237; in [11] it was 1.28 (inactive); with XIP peptide (Xip251-270), 0.577.
`Cc1ccc(S[C@]2(C(=O)NCCCN(C)C)CC(=O)N(C3Cc4ccccc4C3)[C@@H]2c2ccc(CO)cc2I)cc1`: the z-score in [1] is -0.595; in test [2], -3.43 (inactive); in test [3], -2.99 (inactive); in test [5], 0.531 (inactive); in test [6], 0.609 (inactive); in [7], -0.605 (inactive). Moreover, the z-score in test [8] is -0.623 (inactive); in test [9] it was -2.37; in test [12], -0.235; in [13], -3.61 (inactive); in test [14], 0.721 (inactive); in [15], 0.848 (inactive). The composite z-score in test [4] is 0.505 (inactive); in test [10] it was -0.0999; in test [11] it was -0.261 (inactive); in the test on XIP peptide (Xip251-270) it was 0.315.
In the case of `CC(C)C(O)C1C=CC2C(=O)NC(=O)C2N1Nc1ccccn1` (stereo not given), the z-score in test [1] was -0.984; in [2] it was 0.754 (inactive); in test [3], -1.69 (inactive); in test [5], 0.612 (inactive); in test [6], 0.696 (inactive); in test [7] it was -1.03 (inactive). In addition, the z-score is 0.125 (inactive) in test [8]; -1.23 in test [9]; 0.17 in [12]; -3.11 (inactive) in [13]; -0.446 (inactive) in test [14]; -0.67 (inactive) in test [15]. Also, the composite z-score is 0.48 (inactive) in test [4], 0.106 in test [10], 0.163 (inactive) in test [11] and 0.943 with XIP peptide (Xip251-270).
For `CN1C(=O)[C@@H]2[C@@H](CC(COc3ccccc3)=C3[C@@H](CCc4ccccc4)OB(O)C[C@@H]32)C1=O`, the z-score is -0.418 in test [1]; -1.87 (inactive) in test [2]; -0.675 (inactive) in test [3]; 0.2 (inactive) in test [5]; -0.0646 (inactive) in [6]; 0.0204 (inactive) in [7]. For the same compound, the z-score is -0.0443 (inactive) in test [8]; -0.861 in [9]; 1.52 in test [12]; -6.67 (inactive) in [13]; 0.556 (inactive) in test [14]; 0.768 (inactive) in test [15]. The composite z-score was -0.399 (inactive) in test [4], -0.02 in test [10], 0.106 (inactive) in test [11] and 0.774 with XIP peptide (Xip251-270).
As for `NC(=O)N1C(=O)C2C(C1=O)C1C=C(CCCO)C2C(c2ccc(CN3CCCC3)cc2)N1Cc1cc2c(cc1Br)OCO2` (stereo not given), the z-score in [1] is -0.766; in test [2], -0.222 (inactive); in test [3], -1.29 (inactive); in test [5], 0.792 (inactive); in [6], -0.572 (inactive); in [7], -0.672 (inactive). Besides, the z-score was -0.299 (inactive) in test [8]; -1.5 in test [9]; -0.459 in test [12]; -4.36 (inactive) in [13]; 0.504 (inactive) in test [14]; 0.519 (inactive) in test [15]. Further, the composite z-score was 0.0032 (inactive) in test [4], 0.0251 in [10], 0.224 (inactive) in [11] and -0.0073 in the test on XIP peptide (Xip251-270).
For the compound `C=CC[C@@]12N=C(c3ccc(OCCCO)cc3)O[C@@H]1c1ccccc1N(CCC)C2=O`, the z-score was 0.167 in test [1]; -2.22 (inactive) in test [2]; -1.19 (inactive) in test [3]; 1.2 (inactive) in [5]; 0.829 (inactive) in [6]; 0.215 (inactive) in [7]. Besides, the z-score is 1.02 (inactive) in [8]; -0.473 in [9]; -2.25 in [12]; -4.8 (inactive) in [13]; 0.291 (inactive) in test [14]; 0.58 (inactive) in [15]. In addition, the composite z-score in test [4] is -0.147 (inactive); in test [10] it was -0.132; in [11] it was 2.48 (inactive); in the test with XIP peptide (Xip251-270), 0.759.
With `CN(C)CCCC[C@@H]1NC(=O)[C@@H]2C[C@H](C(=O)NCCCCCCNC(=O)CS)[C@H](c3ccc(O)cc3)N2C1=O`, the z-score is 0.155 in test [1]; -0.17 (inactive) in test [2]; -0.353 (inactive) in test [3]; 0.767 (inactive) in test [5]; -0.264 (inactive) in [6]; -0.19 (inactive) in test [7]. The z-score in test [8] was -0.551 (inactive); in [9], 0.0875; in test [12], -0.0596; in test [13], -1.31 (inactive); in [14], -0.282 (inactive); in [15], -0.405 (inactive). Besides, the composite z-score in test [4] is -0.173 (inactive); in test [10], 0.0013; in [11], 0.237 (inactive); in the test on XIP peptide (Xip251-270), 0.859.
With `CC(C)=C1C(=O)C(c2ccccc2)=C2CN3C(=O)N(CCc4ccccc4)C(=O)[C@]3(C)[C@H]21`, the z-score was -0.823 in test [1]; -0.0416 (inactive) in test [2]; -1.56 (inactive) in test [3]; -0.0424 (inactive) in test [5]; 0.119 (inactive) in [6]; -0.575 (inactive) in test [7]. The z-score in [8] is -0.456 (inactive); in test [9] it was -1.52; in [12], 0.127; in test [13], -3.12 (inactive); in test [14] it was -0.0061 (inactive); in [15], 0.467 (inactive). Besides, the composite z-score in test [4] was -0.757 (inactive); in test [10], 0.387; in test [11] it was 0.254 (inactive); in the test with XIP peptide (Xip251-270), 0.295.
As for `CC(=O)NCCCC[C@@H]1NC(=O)[C@H]2C[C@@H](C(=O)NCCCCCCNC(=O)CS)[C@@H](c3cccc(OCCO)c3)N2C1=O`, the z-score was -0.0625 in [1]; 0.535 (inactive) in test [2]; -0.469 (inactive) in test [3]; 0.339 (inactive) in test [5]; 1.05 (inactive) in test [6]; 0.0843 (inactive) in test [7]. Moreover, the z-score in test [8] was -0.264 (inactive); in test [9] it was -0.737; in [12], 0.287; in test [13], -4.38 (inactive); in test [14], 0.0478 (inactive); in test [15], 1.23 (inactive). The composite z-score in test [4] was 0.929 (inactive); in test [10], 0.0593; in [11] it was 2.82 (inactive); in the test on XIP peptide (Xip251-270), 0.349.
